High-throughput results from PubChem.
CtBP-E1A inh: CtBP/E1A binding inhibition | AID 651724 | actives 0.49% (n = 340,000) | activity change, % (test concentration not listed) | AlphaScreen GST-E1A/His-CtBP binding, 1536-well; hits give low values
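In 5 uL wells, 23 nL compound meets equimolar GST-E1A and His-CtBP (5X stock 125 nM each) for 2 h, 37 °C. Beads (5X, 50 ug/mL) then 1 h, 37 °C, dark.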
Eya2 inh: inhibitors of human Eya2 phosphatase activity. O00167. AID 488837. Potency, µM (series often up to 76.9 µM), without a hit: at the highest dose activity, negative = inhibition, actives largely listed as inhibitors. actives 0.006% (n = 330,000). recombinant Eya2, OMFP fluorescence dephosphorylation (OMFP is methylfluorescein phosphate); also: potency is read from the fitted curve at half-maximal effect
Target sequence (O00167 whole entry, looked up): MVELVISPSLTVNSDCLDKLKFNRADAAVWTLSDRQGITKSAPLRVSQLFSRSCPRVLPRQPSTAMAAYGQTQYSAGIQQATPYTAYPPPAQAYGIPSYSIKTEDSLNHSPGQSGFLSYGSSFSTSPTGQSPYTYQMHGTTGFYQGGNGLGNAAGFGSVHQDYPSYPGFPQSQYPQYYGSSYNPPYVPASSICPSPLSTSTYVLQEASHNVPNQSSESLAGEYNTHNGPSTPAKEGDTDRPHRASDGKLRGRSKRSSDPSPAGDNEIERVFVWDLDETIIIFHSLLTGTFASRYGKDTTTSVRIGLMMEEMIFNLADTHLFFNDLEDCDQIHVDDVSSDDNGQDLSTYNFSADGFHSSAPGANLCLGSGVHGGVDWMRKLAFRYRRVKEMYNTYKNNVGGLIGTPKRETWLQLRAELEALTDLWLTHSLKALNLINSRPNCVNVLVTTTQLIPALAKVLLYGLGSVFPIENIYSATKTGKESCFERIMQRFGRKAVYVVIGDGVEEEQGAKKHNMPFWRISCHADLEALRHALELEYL
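Eya2 (0.2 uM) preincubated 10 min at ambient with compound, then OMFP substrate added at 50 uM; 10 min reaction in 50 mM HEPES pH 7.5, 50 mM NaCl, 5 uM MgCl2, 0.05% BSA, 1 mM DTT. Fluorescence read at Ex 485/Em 525 nm.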
CCT modulator: modulators of cytosolic chaperonin (CCT/TRiC) activity; purified chaperonin ATPase assay, HTRF ADP detection, 30 min; activity change, % (test concentration not listed), hits read low; actives 0.3% (n = 360,000); AID 651819; in the data active = activity change below about -30%
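ATPase activity: ADP formed was measured by HTRF Transcreener (665/615 nm ratio) after 30 min at 37 deg C with 10 uM ATP. Compounds screened at one 76 uM concentration against 40 or 20 nM TRiC in Tris pH 7.4/KCl/MgCl2/DTT buffer.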
PI4K2A block: PI4K2A (human) kinase inhibition; Q9BTU6; purified PI4K2A, ADP-Glo luminescence, 1 h; hits give low values; activity change, negative = inhibition, % at 76.9 µM; actives 0.13% (n = 420,000); in the data active = activity change below about -50%; inconclusive = mostly about -30% to -49%;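 also: -100% = wells without enzyme as full effect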
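In this quantitative HTS, ADP production by PI4K2A was quantified luminescently after 1 h at ambient temperature; 100 microM adenosine served as plate-quality control.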
Six1-Eya2 inh: inhibitors of human Six1/Eya2 interaction. AlphaScreen GST-Six1/His-Eya2 binding, biochemical; hits give low values. activity change, % (concentration not given with the values). actives 0.56% (n = 360,000). AID 651725
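Compounds are tested against tagged Six1 and Eya2 proteins bridged by glutathione donor and nickel acceptor beads; after a one-hour incubation at 37 °C without light, AlphaScreen emission is recorded.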
Numbers without * were called inactive; ? = inconclusive; . = not tested or not shown. Hits are enriched below; roughly 0.97% of the tested compounds scored in any of these assays. Rule as the data show it, unless noted: active = activity change below about -65%; inconclusive = mostly about -30% to -63%; inactive = weaker than that. Unless noted, % is scaled to controls: 0 for no effect and ±100 for the full control effect.

SMILES	CtBP-E1A inh	Eya2 inh	CCT modulator	PI4K2A block	Six1-Eya2 inh
Cn1c(CN2CCCC2)nc2cc(NC(=O)c3ccc(Cl)cc3)ccc21	-6	-15%	-2	-4	-16
CCC(C)NC(=O)CSc1nc2n[nH]c(C)c2c(=N)n1-c1ccc(OC)cc1 (configuration not stated)	-85*	-6%	3	-3	-74*
COc1ccc(NC(=O)C2CCN(c3cc(C)nc(-c4ccccc4)n3)CC2)cc1	0	2%	-64*	0	0
CCCCC(=O)Nc1cc2nn(-c3ccc(OCC)cc3)nc2cc1C	.	.	.	1	.
CCCCN(C)CCCNC(=O)Cn1nc(CC)n2c(cc3sc(C)cc32)c1=O	.	.	.	-2	.
Cc1ccc(-c2nnc(SCC(=O)Nc3sc(C)c(C)c3C#N)n2C)cc1	9	3%	-1	3	7
COc1cccc(/C=N/NC(=O)CNC(=O)c2cccnc2)c1O	-87*	8%	-1	-4	-71*
C[C@@H]1CN([C@@H](C)CO)C(=O)CCCn2cc(nn2)CO[C@H]1CN(C)S(=O)(=O)c1ccccc1C#N	-5	.	-53*	8	8
COc1cc([N+](=O)[O-])cc(/C=N/NC(=O)Cn2nccc2C)c1O	-94*	2%	-2	-3	-88*
CCOC(=O)N1CCN(Cc2nc3cc(NC(=O)c4ccco4)ccc3n2C)CC1	.	6%	-58*	0	3
COC(=O)c1ccc(Cn2ccc3ccc(-c4ccc5ccn(C(=O)c6ccccc6OC)c5c4)cc32)cc1	.	.	.	-4	.
C=CC(=O)Nc1cc2c(Nc3ccc(F)c(Cl)c3)ncnc2cc1OCCCN1CCOCC1	.	.	.	-2	.
COc1ccc(OC)c(Nc2nc(-c3c(C)nc4ncccn34)cs2)c1	-82*	7%	-1	-3	?
O=C(CSc1nnc(-c2ccc3c(c2)OCO3)o1)Oc1ccccc1	.	.	.	-1	.
CN1CCN(S(=O)(=O)c2cccc(C(=O)Nc3cc(C(N)=O)cc(C(N)=O)c3)c2)CC1	?	10%	1	-1	-66*
O=[N+]([O-])c1nccn1CO[C@@H](CO)[C@H](O)CO	.	.	.	1	.
CC(=O)/C=C\c1ccc(OC(=O)c2cccnc2)cc1	2	-5%	-2	2	-1
COC(=O)/C=C1\N/C(=N\c2nc(C)cc(C)n2)N(c2ccccc2)C1=O	3	9%	-38*	3	-13
COc1ccccc1NS(=O)(=O)c1cn(C)cn1	.	-1%	-53*	-4	3
Cc1ccc(C(C)C)c(OCC(=O)Nc2cccc(S(=O)(=O)NC3=NCCCCC3)c2)c1	-2	-12%	-36*	2	0
CC(=O)O[C@H]1CC[C@@]2(C)C(=CC[C@@H]3[C@@H]2CC[C@]2(C)C(C(C)=O)=CC[C@@H]32)C1	.	.	.	3	.
COc1ccc2c(c1)c1c(c(=O)n(-c3ccccc3C)c(=O)n1CC(=O)Nc1c(C)cccc1C)n2C	.	.	.	-3	.
Clc1ccc(OCc2nc(-c3ccccn3)n[nH]2)cc1	-94*	24%	0	16	-92*
CN1C[C@H]2c3ccccc3Oc3ccc(Cl)cc3[C@@H]2C1	.	.	.	-4	.
CN=c1scc(C)n1/N=C/c1ccc(O)c(O)c1O	?	-14%	-1	-21	?
SMILES	CtBP-E1A inh	Eya2 inh	CCT modulator	PI4K2A block	Six1-Eya2 inh
O=C1/C(=C/c2ccco2)CCc2ccccc21	-5	-2%	1	-54*	-1
c1ccc(-c2ccc(SCc3cccnc3)nn2)nc1	-89*	5%	-14	-9	-91*
O=C(CSc1nnc(-c2cccc(S(=O)(=O)N3CCCCC3)c2)o1)c1ccc[nH]1	-3	-2%	-3	-11	-6
COc1ccccc1C=C1CCc2ccccc2C1=O	1	.	-3	-63*	-3
COc1ccc(Br)cc1C(=O)CCC(=O)OCC(=O)Nc1cc(C(N)=O)cc(C(N)=O)c1	-70*	-24%	-1	2	?
O=C(CSc1nc2ccccc2s1)N/N=C/c1cc([N+](=O)[O-])ccc1O	-68*	0%	1	7	?
